# Measured values: paper PMC12864922, “TDP-43 directly inhibits mRNA accumulation in neurites through modulation of mRNA stability”
# In all, about 9,900 sequences were measured (“r (bound/input frequency ratio)”: median about 0.7, highest 2% from about 6.5 on). Shown is part of a subset that was picked to be rich in the highest values.
# B1: ENSMUSG00000032194.22|Kank2 (ssRNA)
# RNA: GGGAGUUCUACAGUCCGACGAUCGCUUCGAUAUCCGCAUGCUAUCCCUCUGUCCCAUUCUGCCUCGGCAUUCCUCAGCCCCUGAACUUCCCUGAGGGAGCCCUGACAUCUACCAGGCUCAAGCUCCUGGAAGCCUUUCCCAGCACCCUGGGUUCAAAGCCAGAAAGCCAAGCUACAUUCUCCUCCCAGUUGGCACCAGUUGACAACGCCUUGGGUGUGGGUUUCUUGUAAAGAACAUAGAGAACAAUCAGCCGGCAAUUAUGGGAGGAGGAAGGGGGGGCAAGAAGAGAAAAUACUGUAUUCUCUCUUGCGGUCGCACUAGUGUGGAAUUCUCGGGUGUCAAGG
# B2: ENSMUSG00000035202.148|Lars2 (ssRNA)
# RNA: GGGAGUUCUACAGUCCGACGAUCGCUUCGAUAUCCGCAUGCUAUCUCCAACACGAAAAAAGCAAGGCAACUCUACCAAAGAAACUAAUUACAUACUUGUAUUCCCAAUAUGUGAGAAGCUGAGGAAGGAGGAUCAUGAGUUUAAAGCCAUCCUUGGUUACAUGAGACUCUUGUCUCAAAGAACUACCAGGGAUCCUAAUGGACAACAAAGGUUGAAAACCAUUGAAUUAAUAAAUGUUGUGAACCAUAAUUUCUACCCAGUCCUUCUUCCUUCAUUUUCAUCUCAUCUGGGAUAAGUUUAGCCCUCUUGCGGUCGCACUAGUGUGGAAUUCUCGGGUGUCAAGG
# B3: ENSMUSG00000043670.75|Diras1 (ssRNA)
# RNA: GGGAGUUCUACAGUCCGACGAUCGCUUCGAUAUCCGCAUGCUAUUUGAUCCCUGUGGAUCUGAAAACAGGGACCUGGCUAAGGAACUGCUCAUCCCAGUCAGGCCCAGAGAGGUUACCUUGCCUCUCCAUCUCUGUCCCUGUGUGCCCAGCCAUGCCCACUGUCCCUGUCCCUCACAUUCUAUCACUGUGACCUCUGGGGAGUGCCCAUUGACCUCAUCUUCCUUCACUAAUAUCUUAUUUCUUUCACCUGAUCCUGUCCUUUCCCCGUGACCUCUGACCUGUGGCCUUCCCUGGGUCCAGAACUCUUGCGGUCGCACUAGUGUGGAAUUCUCGGGUGUCAAGG
# B4: ENSMUSG00000058297.201|Spock2 (ssRNA)
# RNA: GGGAGUUCUACAGUCCGACGAUCGCUUCGAUAUCCGCAUGCUAAGGAAAUGGUUCCCUCUUGCCCCGACCAAUAGAAGGGCGUGUCCCCGAGACCCUUGUGAGGAACCACGGGGAGCUGUGACUUCCUGUGCCCAGAAGGUCCUGGAGGAGAGGCCCCAAAGCCUUAGUCCUCUCAGCCAUGACUUUCCUCUGUCUCAAGGGUCCCCAAGAUGGCCCUAGAAGAACCAUGCCCCAGACUCUAUUUAAAGCCCUAUAGCAUAUAUGAAUAGAGAACGGUGUAUCUAUCAGAGGGGACCACACUGCUCUUGCGGUCGCACUAGUGUGGAAUUCUCGGGUGUCAAGG
# B5: ENSMUSG00000061578.1546|Ksr2|104:108 (ssRNA)
# RNA: GGGAGUUCUACAGUCCGACGAUCGCUUCGAUAUCCGCAUGCUAAGAUCAUUUAUAAAGUUUUCUACACUUCUCAAAAAAAAAAAUAUUUCUAACCUUGGCUGUUGGACAGUCUGUGAGCCUGUGAGCCGGCAAGCCUGUUGUUUCUACACAUUAGUGCAAUGUUAGUGAGAAUCCAGUGUCUGAGUUAUUAAUGCCAAUAAAGAAUUUGAGAAUUACUGCAUCCGCUGCUGUCACUCCAGGUCAGAACUCUGCUGUUGUCUGUUGGAUGGAAGGAAGCUCCAGAGUGAGGAACAAUGGUUGCUCUCUUGCGGUCGCACUAGUGUGGAAUUCUCGGGUGUCAAGG
# B6: ENSMUSG00000029636.29|Wasf3|57:61;103:107 (ssRNA)
# RNA: GGGAGUUCUACAGUCCGACGAUCGCUUCGAUAUCCGCAUGCUAUCUCUGCACCCUCACAGUGGUAUUUCCCUGUAGCUUUAGUCCCUUUUGUAUUAACACACACAUUUGCUUCUGCACAUCCUUCUGGAUUUGUUGAGUAUUUACACACAAAUACUUAAGUGCCACAGAACACAGCACACCGUGCUGCACACCAGGAAACUCGCAGUAUUAGUGCAUCACCCUGGAACAGCAUCUUGCUUCCCUCUCAGCCGUGAGAGUCCCCUCUCCUGUCCAUCCUGAUUUGGUGGGCUUGCCACGUAUCUCUCUUGCGGUCGCACUAGUGUGGAAUUCUCGGGUGUCAAGG
# B7: ENSMUSG00000029636.244|Wasf3 (ssRNA)
# RNA: GGGAGUUCUACAGUCCGACGAUCGCUUCGAUAUCCGCAUGCUAUGACAGGGAAUGCCUGUGGGAUAAUUAAAAAUGGUUUUUGCUCAUGAGUUUGGGAUGUCACCCAGCCGCCCACAUCGCCUGCUAUGUGUGUGGACGCCUGUCCGCUUGGCCAGCUAUCCUGUAACACCUGCCAGUAGUAGGUUUUCCUCAUGUCACUAUGACAGUGAAAGCCCAUGUGCAAGCCCCUCCCUACGCCCUGCUUUGGCGUGUGUCUGAGUGCUCUGUGCUGCGCCAUGGCCAUCCUGGAGCCUGCGCACACGCUCUUGCGGUCGCACUAGUGUGGAAUUCUCGGGUGUCAAGG
# B8: ENSMUSG00000061578.1047|Ksr2 (ssRNA)
# RNA: GGGAGUUCUACAGUCCGACGAUCGCUUCGAUAUCCGCAUGCUACCUCUCCCUGGAGCUGGCAGCCAUGGUUGAUGGCUAUGGGAUACAAUGUGGAUCUUUAGAUGUGAAAGUCUGAUGACUCAAAUCAAAGUUUGGUUUUUCUUUUCUACUACUCUGAAGGAAAAUCUCAGCUUGGCUAUUUCUUCAUGUUUUAAAAAUGUCUUGACUUCUCUCAGCAACCAACUUCAGGUGCCAGGAUAUGAGAUGCUAAGGUUCAGGGGUGGUGGAGGUGAUUCUAUCCAGUGGCCAGCAAUACCCAAAAGCUCUUGCGGUCGCACUAGUGUGGAAUUCUCGGGUGUCAAGG
# B9: ENSMUSG00000042529.394|Kcnj12 (ssRNA)
# RNA: GGGAGUUCUACAGUCCGACGAUCGCUUCGAUAUCCGCAUGCUAUUGAGUCCCUGCCCUGCCCUGGUUAUGCAGGCUGUACGACGCAGUGUGCAUCAGUCUGAGGAGUCUGGUGGUAAGUAAGCCUCUGCAGCAGACCCUGUCGGAGGCCAUGGGGGCGUGUGUGUGUGUGUGUGUGUGUGUGUGUGUGUGUGUGUGUGUGUGUGUGUGUGAACAUGUGUGAGGGUGUGGAGGUCCCAGGGUGUGUGUAUGUGAAUGUCAGUGGCUUGGGUGCUGUGUGGAGAGAGAGAGAGAGAGAGAGAGAGCUCUUGCGGUCGCACUAGUGUGGAAUUCUCGGGUGUCAAGG
# Biological target: TDP-43 (Homo sapiens, UniProt Q13148 1-414)
# Assay: RNA Bind-n-Seq with designed 260-mer pool; 25 mM Tris-HCl, 150 mM KCl, 3 mM MgCl2, BSA (printed 500 mg/mL), 20 units/mL SUPERase IN; pH not stated; 500 nM RNA pool, 1 h, 4 C; TDP-43 5, 50, 500 nM; high values mean tight binding
# Settings: protein: recombinant; tags: SBP (GST cleaved off with PreScission; pGEX-GST-SBP)
# In short: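 In 25 mM Tris-HCl, 150 mM KCl, 3 mM MgCl2, BSA and SUPERase IN, 500 nM of an in vitro-transcribed 260-nt 3′ UTR oligo pool was incubated for 1 h at 4 °C with SBP-tagged TDP-43 (5, 50 or 500 nM) captured on streptavidin beads. RNA remaining after washes was biotin-eluted, reverse transcribed, PCR-amplified and sequenced. Binding, R, is the bound-sample abundance of each oligo, normalized to mapped reads, divided by its abundance in input. Each duplicate used a separate, independent protein batch.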
# Chain of TDP-43 (Q13148 whole entry): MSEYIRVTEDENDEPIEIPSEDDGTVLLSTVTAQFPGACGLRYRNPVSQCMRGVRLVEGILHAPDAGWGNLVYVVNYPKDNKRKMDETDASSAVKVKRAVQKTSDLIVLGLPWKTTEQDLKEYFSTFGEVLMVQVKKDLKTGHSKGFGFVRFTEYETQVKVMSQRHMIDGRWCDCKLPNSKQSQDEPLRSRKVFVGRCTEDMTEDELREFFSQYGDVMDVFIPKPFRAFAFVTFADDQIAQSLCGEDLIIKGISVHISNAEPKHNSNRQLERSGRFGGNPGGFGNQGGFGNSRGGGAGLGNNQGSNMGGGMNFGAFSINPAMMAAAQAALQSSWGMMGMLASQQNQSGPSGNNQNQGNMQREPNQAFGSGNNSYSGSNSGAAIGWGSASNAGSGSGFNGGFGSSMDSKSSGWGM
row,Binder,binding signal
1,B1,0.911 R (bound/input frequency ratio)
2,B2,0.0673 R (bound/input frequency ratio)
3,B3,2.09 R (bound/input frequency ratio)
4,B4,0.372 R (bound/input frequency ratio)
5,B5,0.542 R (bound/input frequency ratio)
6,B6,0.499 R (bound/input frequency ratio)
7,B7,0.625 R (bound/input frequency ratio)
8,B8,0.12 R (bound/input frequency ratio)
9,B9,5.55 R (bound/input frequency ratio)
